# BAZ2B inh: qHTS Assay for Inhibitors of BAZ2B; Bromodomain adjacent to zinc finger domain protein 2B (Homo sapiens), Q9UIF8; AlphaScreen BAZ2B-H3K14Ac peptide displacement; Potency, µM (doses to about 114 µM), for inactives: at the top dose activity change, negative = inhibition, hits mostly inhibitors; actives 4.4% (n = 360,000); further: on the % scale 0 is the no-effect control and ±100 the full control effect; nearly all actives have a fitted effect of over 60% in size
#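 Multi-concentration screen (max 110 uM) measuring displacement of acetylated histone H3 peptide from BAZ2B by AlphaScreen, using 50 nM protein, 50 nM peptide and 10 ug/mL streptavidin donor plus Ni-chelate acceptor beads.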
# Sfp inh: qHTS Assay for Inhibitors of Bacillus subtilis Sfp phosphopantetheinyl transferase (PPTase). Biochemical Sfp PPTase activity, qHTS. actives 3.5% (n = 310,000). AID 1490, 2009. 4'-phosphopantetheinyl transferase ffp (Bacillus subtilis), Q9F4F7. Potency, µM, without a hit: largest response in the series, negative = inhibition, hits mostly inhibitors;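 further: the enzyme is Sfp with the accession as filed and its product quenches rhodamine fluorescence; 0% = enzyme reaction without inhibitor and -100% = no enzyme wells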
#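 Fluorescence-quenching assay with 15 nM Sfp, 5 uM rhodamine-CoA and 12.5 uM BHQ-2-labelled ybbR peptide in pH 7.6 Hepes/MgCl2 buffer. Enzyme was pre-incubated with compound for 15 min at room temperature. Rate was taken from the 30-min fluorescence change (525/598 nm).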
# JMJD2A Tudor inh: qHTS Assay for Inhibitors of JMJD2A-Tudor Domain; Lysine-specific demethylase 4A (Homo sapiens), O75164; AlphaScreen JMJD2A-Tudor / H3K4me3 peptide binding; Potency, µM (highest dose often 114 µM), for the others: top-dose activity change, negative = inhibition, hits mostly inhibitors; actives 4.4% (n = 390,000); AID 504339, 2011; further: on the % scale 0 is the no-effect control and ±100 the full control effect; nearly all actives have a fitted effect of over 50% in size
# G9a inh: qHTS Assay for Inhibitors of Histone Lysine Methyltransferase G9a | Histone-lysine N-methyltransferase EHMT2 (Homo sapiens), Q96KQ7 | G9a H3K9 monomethylation, AlphaScreen, 2 h | Potency, µM (top dose mostly 102 µM), for inactives: top-dose activity, negative = inhibition, actives largely listed as inhibitors | actives 8.8% (n = 350,000) | AID 504332, 2011; further: on the % scale 0 is the no-effect control and ±100 the full control effect; nearly all actives have a fitted effect of over 75% in size
#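 Using a bead-based AlphaScreen, monomethylated H3K9 product from 2 h room-temperature reactions (G9a 20 nM, peptide 500 nM, SAM 20 uM) was detected with 0.5 ug/mL rabbit anti-H3K9me1 antibody.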
# HP1b binding inh: HTS for Inhibitors of HP1-beta Chromodomain Interactions with Methylated Histone Tails | Chromobox protein homolog 1 (Homo sapiens), P83916 | AlphaScreen HP1-beta / biotin-H3K9me3 peptide binding | Potency, µM (titrated, usually from 114 µM), without a hit: at the top dose activity change, negative = inhibition, most hits filed as inhibitors | actives 0.56% (n = 390,000) | AID 540317, 2011; further: nearly all actives have a fitted effect of over 70% in size
#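 Compound inhibition of the preformed complex between 50 nM HP1-beta and 50 nM biotinylated H3K9me3 peptide was read by AlphaScreen. Buffer was PBS pH 7.4 with 0.01% Tween-20. Incubations ran 30 min at room temperature, with 10 ug/mL donor/acceptor beads.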
# L3MBTL1 block: qHTS Assay for the Inhibitors of L3MBTL1. AID 485360, 2010. Potency, µM (titrated, usually from 57.1 µM), without a hit: at the highest dose activity, negative = inhibition, hits mostly inhibitors. AlphaScreen L3MBTL1–H3K9me1 peptide binding. Lethal(3)malignant brain tumor-like protein 1 (Homo sapiens), Q9Y468. actives 0.66% (n = 230,000); further: on the % scale 0 is the no-effect control and ±100 the full control effect; nearly all actives have a fitted effect of over 60% in size
# Target sequence (Q9Y468 whole entry, looked up): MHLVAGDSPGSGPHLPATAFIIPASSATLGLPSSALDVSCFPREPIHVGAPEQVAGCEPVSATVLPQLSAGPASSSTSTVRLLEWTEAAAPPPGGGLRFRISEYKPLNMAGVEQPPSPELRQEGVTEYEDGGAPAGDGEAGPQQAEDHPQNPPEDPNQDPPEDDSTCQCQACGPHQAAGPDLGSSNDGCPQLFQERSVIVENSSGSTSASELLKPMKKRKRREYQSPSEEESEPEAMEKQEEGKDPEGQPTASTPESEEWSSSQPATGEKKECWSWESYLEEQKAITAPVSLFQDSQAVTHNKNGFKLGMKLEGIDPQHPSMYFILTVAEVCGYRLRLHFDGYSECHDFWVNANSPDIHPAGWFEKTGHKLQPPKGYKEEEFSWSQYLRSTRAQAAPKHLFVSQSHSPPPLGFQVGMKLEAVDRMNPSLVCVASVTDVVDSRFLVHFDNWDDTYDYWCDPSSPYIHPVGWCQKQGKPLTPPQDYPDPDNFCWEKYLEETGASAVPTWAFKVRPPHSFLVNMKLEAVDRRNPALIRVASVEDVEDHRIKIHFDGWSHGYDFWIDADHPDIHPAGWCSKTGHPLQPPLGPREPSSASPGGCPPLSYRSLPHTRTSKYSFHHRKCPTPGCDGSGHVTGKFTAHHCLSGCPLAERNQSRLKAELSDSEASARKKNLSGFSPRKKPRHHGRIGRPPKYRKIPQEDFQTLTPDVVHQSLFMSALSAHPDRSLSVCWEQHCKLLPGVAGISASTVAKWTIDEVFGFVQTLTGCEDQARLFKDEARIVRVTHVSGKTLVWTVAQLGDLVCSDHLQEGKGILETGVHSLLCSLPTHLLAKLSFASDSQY
#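 L3MBTL1 (50 nM) pre-complexed 30 min with biotinylated H3(1-15)K9me1 peptide (75 nM), then compounds added for 30 min at room temperature; AlphaScreen streptavidin donor/nickel chelate acceptor beads (10 ug/mL final) read after 30 min dark incubation.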
# Starred values were filed as active, the others as inactive; ? = inconclusive; · = not tested or not shown; [ ] = dose if it differs, or a comment. In the library only some 12% were active in any assay of this set; here they are far more common. The call rests on the fitted dose curve; in most records, active means well fitted curve in the direction sought with a large enough effect; inconclusive means small, poorly fitted or top-dose-only effect, or another doubt; inactive means no such curve, though single readings can be large; an effect the other way counts as inactive or inconclusive. Potency means the concentration at half of the fitted maximal effect.
SMILES,BAZ2B inh,Sfp inh,JMJD2A Tudor inh,G9a inh,HP1b binding inh,L3MBTL1 block
COc1ccccc1CNC(=O)c1ccccc1C(=O)NC(CC(C)C)C(=O)NCc1ccccc1OC (stereo unspecified),?,9.0%,35.5µM*,-5.3%[59 µM],3.2%,·
COC(=O)c1sc(NC(=O)c2cccc([N+](=O)[O-])c2)c(C(N)=O)c1C,0.9%,?,-10.9%,10µM*,?,0.7%
Cc1nc2[nH]onc2c2nccc(=O)c12,-1.2%,-0.2%,-6.2%,14.1µM*,28.9%,-17.6%[11.4 µM]
N#C/C(=C\c1ccc(-c2ccc(Cl)c(C(=O)O)c2)o1)c1nc2ccccc2[nH]1,50.1µM*,·,?,-25.2%[59 µM],7.2%,-27.9%
COc1ccc(C)cc1S(=O)(=O)Nc1ccc2c(c1)OCO2,-5.2%,9.4%,5.3%[11.4 µM],-4.3%,-2.9%,1.3%
CCCC(C)c1nnc(NC(=O)c2cc(C(=O)OC)cc([N+](=O)[O-])c2)s1 (stereo unspecified),-6.4%,14.1µM*,?,8.91µM*,-59.1%,-1.6%
CNc1nc(C#N)nc(Nc2ccccc2)n1,·,·,-17.9%,·,·,·
Fc1ccc(-n2ncc3c(NCCCn4ccnc4)ncnc32)cc1,-21.6%,·,-21.7%,-1.1%[59 µM],8.7%,·
O=C(Cc1ccccc1)NCC(=O)Nc1ccc(OC(F)(F)F)cc1,-12.2%,10.0%,-7.9%,5.3%,28.0%,·
COc1cc(-c2nc(-c3ccc4c(c3)[nH]c(=O)n4C)no2)cc(OC)c1OC,5.3%,·,-1.3%,16.0%[59 µM],29.9%[57 µM],·
OCCNc1nc(-c2cccnc2)nc2ccccc12,-19.3%,14.8%,-5.2%,6.6%,24.7%,1.2%
CSc1nc(Nc2ccc(C)cc2)c(C#N)c(-c2ccccc2)n1,-1.5%,·,-0.3%,-8.5%[59 µM],37.5%,·
CCN(CC)c1ccc(/C=N/Nc2ccccc2)c(O)c1,44.7µM*,56.2µM*,28.2µM*,?,15.8µM*,-8.8%
O=C(Nc1cccc(S(=O)(=O)NC2=NCCCCC2)c1)c1ccc(Cl)cc1,26.4%,·,-2.8%,50.1µM*,35.3%,4.0%
CC1S/C(=N/N=C/c2ccco2)N(Cc2ccccc2)C1=O (stereo unspecified),?,31.6µM*,-23.9%,·,-9.7%,-15.1%
C=CCn1c(Cc2cccs2)nnc1SCC(=O)c1ccc2ccccc2c1,-8.5%,-15.9%,-23.9%,28.2µM*,13.8%,·
CCc1ccc(C(=O)c2cn(CC(=O)Nc3ccc4c(c3)OCO4)c3ccc(OC)cc3c2=O)cc1,79.4µM*,·,8.91µM*,14.1µM*,-10.1%,·
COc1ncc2nc(-c3ccc(F)cc3)c(=O)n(Cc3cccs3)c2n1,·,11.5%,·,7.8%[0.501 µM],·,·
O=c1[nH]nc(Br)c(=O)n1C(c1ccccc1)c1ccccc1,·,·,-29.2%,·,6.8%,·
CC(=O)/C(C#N)=C1\NC(=O)C(Cc2ccccc2C)S1 (stereo unspecified),-23.4%,-29.9%,?,20µM*,19.9%,·
CC(OC(=O)/C(C#N)=C/c1ccco1)C(=O)N(C)c1ccccc1 (stereo unspecified),·,·,-24.1%,·,9.3%,-6.0%
CCc1ccccc1N(C)C(=O)Cn1cnc2sc(C)c(S(=O)(=O)N3CCC(C)CC3)c2c1=O,-6.3%,·,-10.2%,-20.2%[59 µM],40.2%,·
CCOc1ccc(-n2c(N)c(C(=O)N3CCN(C)CC3)sc2=S)cc1,-34.6%,14.0%,-29.1%,44.7µM*,22.1%,-10.8%
CCN1CCN(C(=O)c2cc(-c3ccc(Cl)s3)nc3ccccc23)CC1,-12.5%,-9.5%,-12.8%,·,34.9%,·
